Results: ChEMBL document CHEMBL2218924, “A broad activity screen in support of a chemogenomic map for kinase signalling research and drug discovery” (Biochem J, 2013)

Legend:
[1] = molecular target: T1, Rhodopsin kinase GRK7 (Homo sapiens) (UniProt Q8WTQ7); conditions: at 10 µM
T1 sequence (whole entry): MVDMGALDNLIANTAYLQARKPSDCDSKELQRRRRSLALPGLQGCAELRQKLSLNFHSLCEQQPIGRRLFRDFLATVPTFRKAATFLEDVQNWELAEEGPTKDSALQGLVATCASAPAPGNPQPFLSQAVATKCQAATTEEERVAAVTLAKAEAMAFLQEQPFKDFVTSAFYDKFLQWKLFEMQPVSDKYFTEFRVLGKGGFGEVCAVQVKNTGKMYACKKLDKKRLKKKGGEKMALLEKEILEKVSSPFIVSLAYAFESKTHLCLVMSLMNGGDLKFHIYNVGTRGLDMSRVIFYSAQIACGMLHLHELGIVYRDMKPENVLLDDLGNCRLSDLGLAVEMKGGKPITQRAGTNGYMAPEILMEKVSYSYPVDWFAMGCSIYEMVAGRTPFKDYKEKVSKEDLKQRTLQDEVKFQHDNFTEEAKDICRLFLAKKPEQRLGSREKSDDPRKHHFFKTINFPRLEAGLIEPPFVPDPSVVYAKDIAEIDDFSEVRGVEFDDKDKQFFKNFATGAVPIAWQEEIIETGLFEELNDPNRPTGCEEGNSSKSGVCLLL

[2] = molecular target: Glycogen synthase kinase-3 alpha (Homo sapiens) (UniProt P49840); conditions: at 1 µM
[3] = molecular target: Glycogen synthase kinase-3 alpha (Homo sapiens) (UniProt P49840); conditions: at 10 µM
[4] = molecular target: Glycogen synthase kinase-3 beta (Homo sapiens) (UniProt P49841); conditions: at 1 µM
[5] = molecular target: Glycogen synthase kinase-3 beta (Homo sapiens) (UniProt P49841); conditions: at 10 µM
[6] = molecular target: Homeodomain-interacting protein kinase 1 (Homo sapiens) (UniProt Q86Z02); conditions: at 1 µM
[7] = molecular target: Homeodomain-interacting protein kinase 1 (Homo sapiens) (UniProt Q86Z02); conditions: at 10 µM
[8] = molecular target: Homeodomain-interacting protein kinase 2 (Homo sapiens) (UniProt Q9H2X6); conditions: at 1 µM
[9] = molecular target: Homeodomain-interacting protein kinase 2 (Homo sapiens) (UniProt Q9H2X6); conditions: at 10 µM
[10] = molecular target: Homeodomain-interacting protein kinase 3 (Homo sapiens) (UniProt Q9H422); conditions: at 1 µM
[11] = molecular target: Homeodomain-interacting protein kinase 3 (Homo sapiens) (UniProt Q9H422); conditions: at 10 µM
[12] = molecular target: T2, Serine/threonine-protein kinase haspin (Homo sapiens) (UniProt Q8TF76); conditions: at 1 µM
T2 sequence (whole entry): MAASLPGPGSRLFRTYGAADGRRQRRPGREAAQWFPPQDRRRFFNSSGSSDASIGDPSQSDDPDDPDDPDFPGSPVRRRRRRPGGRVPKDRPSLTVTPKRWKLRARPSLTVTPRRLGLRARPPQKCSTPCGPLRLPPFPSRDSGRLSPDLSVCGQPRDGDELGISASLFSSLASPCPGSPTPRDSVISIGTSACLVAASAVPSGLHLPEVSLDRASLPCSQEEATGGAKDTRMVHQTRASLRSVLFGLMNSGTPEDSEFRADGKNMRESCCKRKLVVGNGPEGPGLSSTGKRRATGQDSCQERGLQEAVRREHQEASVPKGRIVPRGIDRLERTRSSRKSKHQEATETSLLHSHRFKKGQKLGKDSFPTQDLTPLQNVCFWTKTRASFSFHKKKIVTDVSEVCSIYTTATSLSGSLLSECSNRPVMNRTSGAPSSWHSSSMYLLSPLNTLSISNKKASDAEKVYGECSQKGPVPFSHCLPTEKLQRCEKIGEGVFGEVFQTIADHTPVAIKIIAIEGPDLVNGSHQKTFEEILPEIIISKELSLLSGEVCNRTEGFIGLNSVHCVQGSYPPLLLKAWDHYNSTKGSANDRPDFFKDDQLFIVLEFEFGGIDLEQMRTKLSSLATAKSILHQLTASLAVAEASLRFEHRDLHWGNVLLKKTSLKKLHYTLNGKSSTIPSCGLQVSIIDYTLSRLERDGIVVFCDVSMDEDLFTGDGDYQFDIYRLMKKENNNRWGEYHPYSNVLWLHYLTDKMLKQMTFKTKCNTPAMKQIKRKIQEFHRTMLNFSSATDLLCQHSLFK

[13] = molecular target: T2, Serine/threonine-protein kinase haspin (Homo sapiens); conditions: at 10 µM
[14] = molecular target: Tyrosine-protein kinase HCK (Homo sapiens) (UniProt P08631); conditions: at 1 µM
[15] = molecular target: Tyrosine-protein kinase HCK (Homo sapiens) (UniProt P08631); conditions: at 10 µM
[16] = molecular target: Tyrosine-protein kinase HCK (Homo sapiens) (UniProt P08631); conditions: at 1 µM; remark: listed apart in the source
[17] = molecular target: Tyrosine-protein kinase HCK (Homo sapiens) (UniProt P08631); conditions: at 10 µM; remark: listed apart in the source
[18] = molecular target: T3, Protein kinase C zeta type (Homo sapiens) (UniProt Q05513); conditions: at 10 µM
T3 sequence (whole entry): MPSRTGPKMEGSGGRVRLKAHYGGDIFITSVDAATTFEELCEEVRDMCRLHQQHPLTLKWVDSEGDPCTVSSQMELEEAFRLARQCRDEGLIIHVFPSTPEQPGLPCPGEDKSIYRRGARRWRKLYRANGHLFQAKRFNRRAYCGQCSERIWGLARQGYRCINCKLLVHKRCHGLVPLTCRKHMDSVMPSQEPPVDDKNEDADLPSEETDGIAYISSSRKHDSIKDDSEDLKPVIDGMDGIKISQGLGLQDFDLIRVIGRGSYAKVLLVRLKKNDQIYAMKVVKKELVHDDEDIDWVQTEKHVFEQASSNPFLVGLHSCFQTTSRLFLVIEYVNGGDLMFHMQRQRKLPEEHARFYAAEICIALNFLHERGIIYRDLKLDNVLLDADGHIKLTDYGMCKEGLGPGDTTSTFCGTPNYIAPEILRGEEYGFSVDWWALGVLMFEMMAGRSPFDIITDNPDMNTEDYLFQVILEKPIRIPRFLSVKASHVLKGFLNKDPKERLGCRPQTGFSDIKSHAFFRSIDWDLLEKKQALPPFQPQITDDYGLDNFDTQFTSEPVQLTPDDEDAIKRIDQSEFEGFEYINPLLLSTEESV

[19] = molecular target: Insulin-like growth factor 1 receptor (Homo sapiens) (UniProt P08069); conditions: at 1 µM
[20] = molecular target: Insulin-like growth factor 1 receptor (Homo sapiens) (UniProt P08069); conditions: at 10 µM

Chain of Homeodomain-interacting protein kinase 2 (Homo sapiens) (Q9H2X6 whole entry, looked up): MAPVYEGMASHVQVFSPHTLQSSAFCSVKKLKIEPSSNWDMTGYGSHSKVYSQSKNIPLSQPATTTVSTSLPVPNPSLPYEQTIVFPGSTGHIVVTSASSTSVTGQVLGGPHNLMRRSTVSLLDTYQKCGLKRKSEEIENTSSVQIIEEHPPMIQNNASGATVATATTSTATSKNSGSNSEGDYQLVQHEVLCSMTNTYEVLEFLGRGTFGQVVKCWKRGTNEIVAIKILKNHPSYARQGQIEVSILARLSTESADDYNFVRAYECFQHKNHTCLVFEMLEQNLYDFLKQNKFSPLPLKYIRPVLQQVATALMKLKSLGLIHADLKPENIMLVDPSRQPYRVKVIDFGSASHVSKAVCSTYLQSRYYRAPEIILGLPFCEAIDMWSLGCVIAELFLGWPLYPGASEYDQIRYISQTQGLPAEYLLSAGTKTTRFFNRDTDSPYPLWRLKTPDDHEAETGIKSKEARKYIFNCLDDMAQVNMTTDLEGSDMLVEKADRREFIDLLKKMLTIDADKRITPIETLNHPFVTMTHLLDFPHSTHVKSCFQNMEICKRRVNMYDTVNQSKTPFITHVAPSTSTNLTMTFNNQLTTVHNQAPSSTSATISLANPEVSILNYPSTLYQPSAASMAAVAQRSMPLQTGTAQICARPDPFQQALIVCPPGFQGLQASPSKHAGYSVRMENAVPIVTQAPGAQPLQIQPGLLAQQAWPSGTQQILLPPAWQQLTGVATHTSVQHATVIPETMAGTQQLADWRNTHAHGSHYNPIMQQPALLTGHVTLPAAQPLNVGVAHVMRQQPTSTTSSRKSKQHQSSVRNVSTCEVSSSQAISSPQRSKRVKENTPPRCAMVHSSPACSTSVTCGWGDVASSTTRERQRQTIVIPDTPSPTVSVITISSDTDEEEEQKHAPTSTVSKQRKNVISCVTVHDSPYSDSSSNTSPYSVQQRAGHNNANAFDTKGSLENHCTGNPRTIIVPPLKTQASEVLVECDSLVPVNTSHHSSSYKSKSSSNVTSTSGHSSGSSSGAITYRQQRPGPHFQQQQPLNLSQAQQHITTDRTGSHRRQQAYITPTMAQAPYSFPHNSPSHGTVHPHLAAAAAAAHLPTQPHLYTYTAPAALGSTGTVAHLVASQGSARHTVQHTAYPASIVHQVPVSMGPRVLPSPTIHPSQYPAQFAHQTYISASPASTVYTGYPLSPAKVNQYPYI
Chain of Tyrosine-protein kinase HCK (Homo sapiens) (P08631 2-526 limits assumed): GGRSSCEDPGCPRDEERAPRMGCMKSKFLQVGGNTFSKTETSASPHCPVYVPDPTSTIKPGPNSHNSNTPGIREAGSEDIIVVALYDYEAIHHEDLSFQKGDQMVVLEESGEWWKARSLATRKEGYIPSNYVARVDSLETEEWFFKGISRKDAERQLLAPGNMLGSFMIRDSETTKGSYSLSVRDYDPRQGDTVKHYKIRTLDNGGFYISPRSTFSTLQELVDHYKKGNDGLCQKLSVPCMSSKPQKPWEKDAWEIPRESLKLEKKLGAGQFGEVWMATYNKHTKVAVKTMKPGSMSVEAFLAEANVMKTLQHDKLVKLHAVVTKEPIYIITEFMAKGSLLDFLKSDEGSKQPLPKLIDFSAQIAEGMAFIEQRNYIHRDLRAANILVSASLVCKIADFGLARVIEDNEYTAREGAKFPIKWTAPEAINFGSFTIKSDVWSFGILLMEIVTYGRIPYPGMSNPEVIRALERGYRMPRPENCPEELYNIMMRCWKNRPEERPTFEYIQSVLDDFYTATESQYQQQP
Chain of Insulin-like growth factor 1 receptor (Homo sapiens) (P08069 31-736 limits assumed): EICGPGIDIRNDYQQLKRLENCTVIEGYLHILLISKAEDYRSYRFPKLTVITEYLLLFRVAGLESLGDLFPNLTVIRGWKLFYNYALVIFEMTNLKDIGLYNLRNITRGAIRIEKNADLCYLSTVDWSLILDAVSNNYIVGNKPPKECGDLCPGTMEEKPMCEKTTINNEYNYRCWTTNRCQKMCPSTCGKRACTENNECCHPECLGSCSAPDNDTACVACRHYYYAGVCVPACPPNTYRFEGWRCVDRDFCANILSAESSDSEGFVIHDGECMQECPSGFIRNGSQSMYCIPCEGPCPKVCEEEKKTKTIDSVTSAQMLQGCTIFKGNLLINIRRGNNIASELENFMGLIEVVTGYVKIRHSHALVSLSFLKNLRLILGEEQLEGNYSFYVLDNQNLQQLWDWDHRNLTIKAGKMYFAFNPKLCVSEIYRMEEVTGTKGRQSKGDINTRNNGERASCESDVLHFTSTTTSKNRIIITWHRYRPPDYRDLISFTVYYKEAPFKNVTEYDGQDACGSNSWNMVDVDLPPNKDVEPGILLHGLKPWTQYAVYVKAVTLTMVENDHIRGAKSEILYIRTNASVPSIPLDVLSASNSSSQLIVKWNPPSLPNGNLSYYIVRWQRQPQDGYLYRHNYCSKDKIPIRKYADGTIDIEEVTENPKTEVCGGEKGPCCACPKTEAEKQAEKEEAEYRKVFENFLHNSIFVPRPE
Chain of Insulin-like growth factor 1 receptor (Homo sapiens) (P08069 741-1367 limits assumed): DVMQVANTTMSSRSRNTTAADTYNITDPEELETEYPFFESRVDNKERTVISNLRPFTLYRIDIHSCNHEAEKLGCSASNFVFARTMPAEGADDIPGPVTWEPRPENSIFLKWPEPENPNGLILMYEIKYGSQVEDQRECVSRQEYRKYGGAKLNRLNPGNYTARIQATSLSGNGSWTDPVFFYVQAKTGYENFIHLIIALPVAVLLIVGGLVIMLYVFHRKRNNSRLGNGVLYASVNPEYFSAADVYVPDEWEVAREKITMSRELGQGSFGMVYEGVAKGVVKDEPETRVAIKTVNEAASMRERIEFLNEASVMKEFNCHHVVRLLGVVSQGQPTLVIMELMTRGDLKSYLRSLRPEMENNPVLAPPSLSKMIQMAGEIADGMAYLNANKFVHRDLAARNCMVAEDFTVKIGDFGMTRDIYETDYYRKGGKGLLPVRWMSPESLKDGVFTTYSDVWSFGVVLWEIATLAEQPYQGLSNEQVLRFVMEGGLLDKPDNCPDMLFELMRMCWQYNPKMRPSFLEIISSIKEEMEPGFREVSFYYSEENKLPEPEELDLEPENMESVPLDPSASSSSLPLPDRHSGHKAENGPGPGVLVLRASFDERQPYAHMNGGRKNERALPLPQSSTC
Chain of Homeodomain-interacting protein kinase 1 (Homo sapiens) (Q86Z02 whole entry, looked up): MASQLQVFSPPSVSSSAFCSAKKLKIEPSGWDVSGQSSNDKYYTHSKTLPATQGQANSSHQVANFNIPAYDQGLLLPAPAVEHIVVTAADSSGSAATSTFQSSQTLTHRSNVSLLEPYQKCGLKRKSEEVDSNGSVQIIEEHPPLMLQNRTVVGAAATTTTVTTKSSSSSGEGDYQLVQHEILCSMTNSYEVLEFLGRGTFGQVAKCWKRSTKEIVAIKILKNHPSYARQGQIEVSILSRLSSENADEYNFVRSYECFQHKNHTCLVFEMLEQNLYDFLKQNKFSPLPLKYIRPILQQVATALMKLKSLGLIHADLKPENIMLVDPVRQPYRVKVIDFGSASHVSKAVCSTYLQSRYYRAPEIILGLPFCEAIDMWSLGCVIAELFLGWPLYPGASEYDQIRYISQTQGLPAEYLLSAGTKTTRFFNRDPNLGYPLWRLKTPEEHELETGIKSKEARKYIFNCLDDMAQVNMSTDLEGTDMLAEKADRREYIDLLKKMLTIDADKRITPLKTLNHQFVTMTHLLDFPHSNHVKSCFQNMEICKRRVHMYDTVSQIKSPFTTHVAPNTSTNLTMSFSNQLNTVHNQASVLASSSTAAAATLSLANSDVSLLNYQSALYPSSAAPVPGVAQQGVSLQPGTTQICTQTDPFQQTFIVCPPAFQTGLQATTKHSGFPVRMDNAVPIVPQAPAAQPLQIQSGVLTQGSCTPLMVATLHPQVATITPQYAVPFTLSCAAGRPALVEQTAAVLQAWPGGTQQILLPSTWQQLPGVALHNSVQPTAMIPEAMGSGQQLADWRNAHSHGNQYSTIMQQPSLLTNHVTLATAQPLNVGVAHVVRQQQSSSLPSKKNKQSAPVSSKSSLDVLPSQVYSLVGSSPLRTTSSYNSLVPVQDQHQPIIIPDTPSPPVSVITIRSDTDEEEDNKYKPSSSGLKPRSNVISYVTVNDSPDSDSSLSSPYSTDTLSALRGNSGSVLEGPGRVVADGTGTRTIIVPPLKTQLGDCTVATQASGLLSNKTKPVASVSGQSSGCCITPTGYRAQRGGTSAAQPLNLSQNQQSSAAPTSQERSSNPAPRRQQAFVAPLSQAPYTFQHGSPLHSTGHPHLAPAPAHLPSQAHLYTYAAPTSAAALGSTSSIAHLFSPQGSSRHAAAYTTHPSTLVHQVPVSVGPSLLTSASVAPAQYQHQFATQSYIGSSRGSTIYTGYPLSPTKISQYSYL
Chain of Glycogen synthase kinase-3 beta (Homo sapiens) (P49841 whole entry, looked up): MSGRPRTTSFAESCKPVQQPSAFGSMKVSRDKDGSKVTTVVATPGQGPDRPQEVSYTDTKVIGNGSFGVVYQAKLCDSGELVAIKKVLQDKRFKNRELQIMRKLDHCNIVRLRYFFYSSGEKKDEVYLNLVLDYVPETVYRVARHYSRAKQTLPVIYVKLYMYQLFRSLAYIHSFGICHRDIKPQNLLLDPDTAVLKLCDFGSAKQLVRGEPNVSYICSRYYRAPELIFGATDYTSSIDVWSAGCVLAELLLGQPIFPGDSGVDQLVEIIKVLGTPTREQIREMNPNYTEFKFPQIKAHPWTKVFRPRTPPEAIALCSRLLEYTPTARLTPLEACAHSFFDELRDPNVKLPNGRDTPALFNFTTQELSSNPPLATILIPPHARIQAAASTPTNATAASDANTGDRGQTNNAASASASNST

With COc1cc2ncnc(N3CCN(C(=O)Nc4ccc(Oc5ccccc5)cc4)CC3)c2cc1OC the residual activity [1] was 82%, the residual activity [2] was 103% and the residual activity [3] was 146%. For the same compound, the residual activity [4] was 99%, the residual activity [5] was 148% and the residual activity [6] was 96%. It also gave a residual activity [7] of 96%, a residual activity [8] of 95% and a residual activity [9] of 77%. For the same compound, the residual activity [10] was 95%, the residual activity [11] was 102% and the residual activity [12] was 79%. The residual activity [13] was 82%, the residual activity [14] was 79% and the residual activity [15] was 71%. It also gave a residual activity [16] of 91%, a residual activity [17] of 85% and a residual activity [18] of 116%.
O=C(Nc1cccc(Nc2nccc(Nc3cccc(C(F)(F)F)c3)n2)c1)C1CC1 was tested, and the residual activity [1] was 88%, the residual activity [2] was 94% and the residual activity [3] was 67%. It also gave a residual activity [4] of 79%, a residual activity [5] of 104% and a residual activity [6] of 96%. It also gave a residual activity [7] of 102%, a residual activity [8] of 93% and a residual activity [9] of 89%. It also gave a residual activity [10] of 103%, a residual activity [11] of 103% and a residual activity [12] of 71%. For the same compound, the residual activity [13] was 32%, the residual activity [14] was 42% and the residual activity [15] was 7%. For the same compound, the residual activity [16] was 78%, the residual activity [17] was 78% and the residual activity [19] was 51%. It also gave a residual activity [20] of 6% and a residual activity [18] of 116%.
For Cn1cc(/C=C2\C(=O)Nc3ccc(S(N)(=O)=O)cc32)c2ccccc21, the residual activity [1] was 6%, the residual activity [2] was 120% and the residual activity [3] was 87%. It also gave a residual activity [4] of 89%, a residual activity [5] of 66% and a residual activity [6] of 91%. The residual activity [7] was 93%, the residual activity [8] was 60% and the residual activity [9] was 19%. For the same compound, the residual activity [10] was 85%, the residual activity [11] was 32% and the residual activity [12] was 101%. For the same compound, the residual activity [13] was 50%, the residual activity [14] was 26% and the residual activity [15] was 5%. It also gave a residual activity [16] of 56%, a residual activity [17] of 47% and a residual activity [19] of 118%. The residual activity [20] was 114% and the residual activity [18] was 109%.
For Cc1cc2ncc(-c3ccccc3)nc2cc1C, the residual activity [1] was 94%, the residual activity [2] was 104% and the residual activity [3] was 130%. The residual activity [4] was 88%, the residual activity [5] was 106% and the residual activity [6] was 94%. For the same compound, the residual activity [7] was 102%, the residual activity [8] was 102% and the residual activity [9] was 97%. The residual activity [10] was 105%, the residual activity [11] was 107% and the residual activity [12] was 87%. The residual activity [13] was 83%, the residual activity [14] was 68% and the residual activity [15] was 55%. It also gave a residual activity [16] of 105%, a residual activity [17] of 99% and a residual activity [19] of 131%. For the same compound, the residual activity [20] was 144% and the residual activity [18] was 104%.
In the case of c1ccc(-c2n[nH]cc2-c2ccnc3ccccc23)nc1, the residual activity [1] is reported as 87%, the residual activity [4] is reported as 85% and the residual activity [6] is reported as 98%. For the same compound, the residual activity [7] was 105%, the residual activity [8] was 98% and the residual activity [9] was 101%. The residual activity [10] was 100%, the residual activity [11] was 98% and the residual activity [12] was 71%. It also gave a residual activity [13] of 49%, a residual activity [14] of 86% and a residual activity [15] of 72%. It also gave a residual activity [16] of 100%, a residual activity [17] of 69% and a residual activity [19] of 131%. The residual activity [20] was 133% and the residual activity [18] was 123%.
N#CC(C#N)=C(N)/C(C#N)=C/c1ccc(O)cc1 was tested, and the residual activity [1] was 91%, the residual activity [4] was 83% and the residual activity [5] was 88%. For the same compound, the residual activity [6] was 97%, the residual activity [7] was 99% and the residual activity [8] was 91%. For the same compound, the residual activity [9] was 78%, the residual activity [12] was 88% and the residual activity [13] was 65%. It also gave a residual activity [14] of 84%, a residual activity [15] of 64% and a residual activity [16] of 99%. For the same compound, the residual activity [17] was 87%.
In the case of Nc1n[nH]c2nnc(-c3c(-c4ccccc4)nn4ccccc34)cc12, the residual activity [1] is reported as 81%, the residual activity [2] is reported as 77% and the residual activity [3] is reported as 30%. The residual activity [4] was 89%, the residual activity [5] was 49% and the residual activity [6] was 105%. It also gave a residual activity [7] of 95%, a residual activity [8] of 103% and a residual activity [9] of 95%. The residual activity [10] was 97%, the residual activity [11] was 93% and the residual activity [12] was 128%. It also gave a residual activity [13] of 85%, a residual activity [14] of 76% and a residual activity [15] of 40%. For the same compound, the residual activity [16] was 87%, the residual activity [17] was 40% and the residual activity [19] was 85%. For the same compound, the residual activity [20] was 78% and the residual activity [18] was 93%.
